About 21,000 targets were measured; listed, in parts, are those with the largest changes and a random draw of the rest.
compound: Cc1cc(ccc1-c1ccccc1)C(=O)N1CCCN(CC1)C(=O)CCl [compound 10]; test: probe-labelled cysteine peptide fold change vs DMSO (competition) (log2 fold change); higher = less target engagement (more negative = stronger competition); conditions: 10 µM; THP-1; incubation time: 4 h
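Also: competitive profiling in live THP-1 cells: cysteine peptides tagged with an iodoacetamide desthiobiotin (IA-DTB) probe, intensity after compound treatment relative to DMSO-treated cells.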

UniProt Q5HYJ3, sequence (Q5HYJ3 whole entry, looked up): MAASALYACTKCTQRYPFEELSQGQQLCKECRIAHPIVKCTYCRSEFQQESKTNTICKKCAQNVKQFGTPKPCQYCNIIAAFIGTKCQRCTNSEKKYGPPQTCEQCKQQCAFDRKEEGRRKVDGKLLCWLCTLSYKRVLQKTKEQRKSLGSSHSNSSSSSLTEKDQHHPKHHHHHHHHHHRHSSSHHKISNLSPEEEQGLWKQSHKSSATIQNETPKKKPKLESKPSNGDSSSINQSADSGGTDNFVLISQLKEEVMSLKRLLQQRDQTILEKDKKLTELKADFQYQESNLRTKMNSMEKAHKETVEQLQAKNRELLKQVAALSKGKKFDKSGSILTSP
UniProt O94868, sequence (O94868 whole entry, looked up): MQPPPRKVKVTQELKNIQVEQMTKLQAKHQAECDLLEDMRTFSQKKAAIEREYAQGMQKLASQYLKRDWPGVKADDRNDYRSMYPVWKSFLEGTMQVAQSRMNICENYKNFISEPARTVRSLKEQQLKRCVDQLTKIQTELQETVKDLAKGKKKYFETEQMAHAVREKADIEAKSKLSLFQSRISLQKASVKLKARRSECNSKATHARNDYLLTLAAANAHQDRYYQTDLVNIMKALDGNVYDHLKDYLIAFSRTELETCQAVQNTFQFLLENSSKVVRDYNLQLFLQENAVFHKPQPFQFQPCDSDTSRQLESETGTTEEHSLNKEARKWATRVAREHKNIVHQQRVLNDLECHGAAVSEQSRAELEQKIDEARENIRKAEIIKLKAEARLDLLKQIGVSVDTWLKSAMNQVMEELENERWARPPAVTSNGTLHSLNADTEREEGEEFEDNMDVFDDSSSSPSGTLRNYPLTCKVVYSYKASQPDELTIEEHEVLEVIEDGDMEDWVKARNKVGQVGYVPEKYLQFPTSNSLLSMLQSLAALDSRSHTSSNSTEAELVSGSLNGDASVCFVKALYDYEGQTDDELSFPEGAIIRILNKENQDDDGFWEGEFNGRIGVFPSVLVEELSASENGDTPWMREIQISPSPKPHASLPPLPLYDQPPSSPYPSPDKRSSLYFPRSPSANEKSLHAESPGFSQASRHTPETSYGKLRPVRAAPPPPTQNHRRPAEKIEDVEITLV
UniProt Q9HC35, sequence (Q9HC35 whole entry, looked up): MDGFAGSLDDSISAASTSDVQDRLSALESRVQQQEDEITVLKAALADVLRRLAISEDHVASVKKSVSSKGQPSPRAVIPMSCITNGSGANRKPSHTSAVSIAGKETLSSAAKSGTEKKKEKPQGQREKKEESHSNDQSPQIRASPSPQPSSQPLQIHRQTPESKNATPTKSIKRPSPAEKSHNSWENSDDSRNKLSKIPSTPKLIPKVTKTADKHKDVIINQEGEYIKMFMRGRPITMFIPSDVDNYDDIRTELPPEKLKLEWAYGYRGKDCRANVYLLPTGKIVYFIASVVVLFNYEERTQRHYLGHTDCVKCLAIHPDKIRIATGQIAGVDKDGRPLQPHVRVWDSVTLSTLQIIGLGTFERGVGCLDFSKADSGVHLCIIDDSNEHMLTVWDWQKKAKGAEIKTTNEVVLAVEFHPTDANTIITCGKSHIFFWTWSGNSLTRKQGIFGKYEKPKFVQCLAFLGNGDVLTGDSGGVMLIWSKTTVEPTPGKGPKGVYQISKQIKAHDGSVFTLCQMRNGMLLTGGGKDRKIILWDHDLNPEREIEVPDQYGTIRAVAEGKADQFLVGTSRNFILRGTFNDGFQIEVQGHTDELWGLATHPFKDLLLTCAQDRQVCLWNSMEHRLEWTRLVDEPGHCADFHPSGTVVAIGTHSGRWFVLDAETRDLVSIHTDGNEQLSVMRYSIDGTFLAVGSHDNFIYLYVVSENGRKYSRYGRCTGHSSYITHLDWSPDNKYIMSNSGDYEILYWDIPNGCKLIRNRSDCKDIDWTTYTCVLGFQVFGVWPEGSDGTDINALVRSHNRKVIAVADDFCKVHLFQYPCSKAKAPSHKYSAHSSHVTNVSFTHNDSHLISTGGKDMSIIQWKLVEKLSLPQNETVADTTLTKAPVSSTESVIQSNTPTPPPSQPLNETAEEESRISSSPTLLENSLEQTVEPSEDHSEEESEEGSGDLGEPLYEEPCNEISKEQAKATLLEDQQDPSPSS
UniProt P17813, sequence (P17813 whole entry, looked up): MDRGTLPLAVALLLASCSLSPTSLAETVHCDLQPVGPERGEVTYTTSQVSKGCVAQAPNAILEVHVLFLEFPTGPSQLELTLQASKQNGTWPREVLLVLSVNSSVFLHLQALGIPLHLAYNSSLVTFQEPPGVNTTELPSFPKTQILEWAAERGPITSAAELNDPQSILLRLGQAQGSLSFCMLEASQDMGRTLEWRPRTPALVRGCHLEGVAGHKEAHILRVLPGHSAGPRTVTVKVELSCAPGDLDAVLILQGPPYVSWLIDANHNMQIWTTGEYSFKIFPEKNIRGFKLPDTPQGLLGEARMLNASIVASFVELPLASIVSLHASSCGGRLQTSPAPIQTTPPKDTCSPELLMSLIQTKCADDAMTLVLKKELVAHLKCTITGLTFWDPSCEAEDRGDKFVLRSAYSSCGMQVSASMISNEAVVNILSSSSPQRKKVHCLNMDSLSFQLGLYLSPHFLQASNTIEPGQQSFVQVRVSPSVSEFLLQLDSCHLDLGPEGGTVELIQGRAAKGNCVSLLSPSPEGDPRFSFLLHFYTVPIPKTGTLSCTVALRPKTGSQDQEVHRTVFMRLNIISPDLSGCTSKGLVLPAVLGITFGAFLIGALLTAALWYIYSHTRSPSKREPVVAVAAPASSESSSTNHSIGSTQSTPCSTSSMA
UniProt Q5JSP0, sequence (Q5JSP0 whole entry, looked up): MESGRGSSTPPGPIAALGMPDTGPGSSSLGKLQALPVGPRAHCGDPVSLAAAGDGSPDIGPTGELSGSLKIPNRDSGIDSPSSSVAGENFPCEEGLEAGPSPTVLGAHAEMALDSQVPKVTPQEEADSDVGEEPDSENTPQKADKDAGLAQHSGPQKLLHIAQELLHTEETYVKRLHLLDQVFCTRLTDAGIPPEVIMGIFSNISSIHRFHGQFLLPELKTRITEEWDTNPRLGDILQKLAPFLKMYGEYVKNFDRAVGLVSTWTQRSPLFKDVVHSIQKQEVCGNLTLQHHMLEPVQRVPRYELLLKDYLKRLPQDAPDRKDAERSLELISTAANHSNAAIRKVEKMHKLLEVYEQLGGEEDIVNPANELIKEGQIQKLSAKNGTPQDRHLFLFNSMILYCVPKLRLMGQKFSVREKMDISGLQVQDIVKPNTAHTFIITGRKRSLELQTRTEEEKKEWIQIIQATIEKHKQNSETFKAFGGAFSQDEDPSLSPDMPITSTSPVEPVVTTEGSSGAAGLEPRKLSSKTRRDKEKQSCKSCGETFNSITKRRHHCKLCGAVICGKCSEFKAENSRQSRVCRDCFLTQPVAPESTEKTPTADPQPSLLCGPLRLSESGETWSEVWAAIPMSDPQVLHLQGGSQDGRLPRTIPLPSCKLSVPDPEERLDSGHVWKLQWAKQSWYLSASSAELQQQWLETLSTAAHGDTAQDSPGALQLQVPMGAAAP
UniProt P41091, sequence (P41091 whole entry, looked up): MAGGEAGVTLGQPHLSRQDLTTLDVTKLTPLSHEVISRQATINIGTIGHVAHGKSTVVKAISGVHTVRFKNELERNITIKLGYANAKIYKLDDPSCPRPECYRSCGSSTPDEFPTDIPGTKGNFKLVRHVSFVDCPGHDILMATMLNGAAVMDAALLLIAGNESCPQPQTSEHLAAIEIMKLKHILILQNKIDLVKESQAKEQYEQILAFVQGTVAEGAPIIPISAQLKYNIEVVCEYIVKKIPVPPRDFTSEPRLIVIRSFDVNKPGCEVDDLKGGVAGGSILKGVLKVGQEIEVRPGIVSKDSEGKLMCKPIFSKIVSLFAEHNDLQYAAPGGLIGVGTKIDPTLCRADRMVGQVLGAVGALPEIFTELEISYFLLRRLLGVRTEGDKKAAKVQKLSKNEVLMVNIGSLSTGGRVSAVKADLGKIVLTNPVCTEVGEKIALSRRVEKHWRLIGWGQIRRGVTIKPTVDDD
UniProt Q15029, sequence (Q15029 whole entry, looked up): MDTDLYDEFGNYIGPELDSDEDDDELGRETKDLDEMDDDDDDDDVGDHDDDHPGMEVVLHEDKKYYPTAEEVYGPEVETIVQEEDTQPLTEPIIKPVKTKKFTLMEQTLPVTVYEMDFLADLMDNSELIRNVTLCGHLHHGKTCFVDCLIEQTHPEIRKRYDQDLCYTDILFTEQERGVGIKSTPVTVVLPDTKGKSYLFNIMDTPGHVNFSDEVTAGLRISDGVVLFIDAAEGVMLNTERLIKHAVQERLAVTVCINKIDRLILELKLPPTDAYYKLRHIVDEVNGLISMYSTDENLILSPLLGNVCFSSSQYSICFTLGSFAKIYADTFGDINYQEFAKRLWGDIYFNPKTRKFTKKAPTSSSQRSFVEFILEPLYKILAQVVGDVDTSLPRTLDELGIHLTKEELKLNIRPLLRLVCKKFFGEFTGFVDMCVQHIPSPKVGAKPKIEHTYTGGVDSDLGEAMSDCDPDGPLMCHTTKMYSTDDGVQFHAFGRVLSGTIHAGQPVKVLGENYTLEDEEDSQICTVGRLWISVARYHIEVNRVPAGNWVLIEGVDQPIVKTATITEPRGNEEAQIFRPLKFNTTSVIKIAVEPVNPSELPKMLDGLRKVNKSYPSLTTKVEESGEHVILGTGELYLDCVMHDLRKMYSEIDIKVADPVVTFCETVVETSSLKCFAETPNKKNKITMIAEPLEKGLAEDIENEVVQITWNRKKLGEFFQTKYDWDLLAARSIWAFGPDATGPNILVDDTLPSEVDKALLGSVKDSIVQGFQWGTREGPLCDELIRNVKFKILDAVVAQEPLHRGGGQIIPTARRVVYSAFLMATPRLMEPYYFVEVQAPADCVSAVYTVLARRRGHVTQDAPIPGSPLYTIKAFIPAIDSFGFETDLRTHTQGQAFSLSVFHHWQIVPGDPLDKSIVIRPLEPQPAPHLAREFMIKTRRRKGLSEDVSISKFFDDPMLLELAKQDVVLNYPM

Target	probe-labelled cysteine peptide fold change
FCHSD2_O94868_200_SECNSK (UniProt O94868)	-0.126
FAM208A_Q9UK61_318_HVCPYAVVSFTYK (UniProt Q9UK61)	-0.201
FBXO22_Q8NEZ5_7_MEPVGCCGECR (UniProt Q8NEZ5)	-0.235
DYNC1I2_Q13409_331_TTPEYVFHCQSAVMSATFAK (UniProt Q13409)	0.091
FAM208A_Q9UK61_149_ACLVHNELLEK (UniProt Q9UK61)	-0.2
EFTUD2_Q15029_144+148_TCFVDCLIEQTHPEIR (UniProt Q15029)	-0.176
ELP1_O95163_23_DIQGPGNPQCFSLR (UniProt O95163)	0.145
EEF1B2_P24534_191_LQIQCVVEDDK<|>EEF1D_P29692_247_LQIQCVVEDDK (UniProt P29692+P24534)	0.179
ELOVL5_Q9NYP7_61_NKQPFSCR (UniProt Q9NYP7)	-0.567
FGD3_Q5JSP0_184_LHLLDQVFCTR (UniProt Q5JSP0)	0.0176
EXOSC6_Q5RKV6_248_LGLEGCQR (UniProt Q5RKV6)	-0.00681
ERLEC1_Q96DZ1_126_IESYWTYEVCHGK (UniProt Q96DZ1)	0.192
EML4_Q9HC35_638_LVDEPGHCADFHPSGTVVAIGTHSGR (UniProt Q9HC35)	0.109
ENG_P17813_549_TGTLSCTVALRPK (UniProt P17813)	-0.142
FAM76B_Q5HYJ3_73_PCQYCNIIAAFIGTK (UniProt Q5HYJ3)	-0.188
EIF2S3_P41091_96+101_LDDPSCPRPECYR (UniProt P41091)	-0.389

Reference: the supplement of paper PMC12067093, “Discovery and optimisation of a covalent ligand for TRIM25 and its application to targeted protein ubiquitination” (Chemical Science, 2025)
